29 compounds from PubChem BioAssay (NCI) can be followed below.

This is part of a sample that, as a whole, favours compounds with a hit. Of some 83,000 tested, about 20% had one in any assay.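 Single-concentration screen, 48 h exposure, 96-well plates. Endpoint: percent growth. Below 10 = active.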 A number with no mark means an inactive call. Calls of active or inactive are those of the source.

What all share (assay): NCI-60 one-dose screen, 48 h (100 = growth as untreated, 0 = no growth, -100 = all killed)
What all share (conditions): 10 µM unless noted

The subject of assay [1] is HCT-15 colon.
For assay [2], the system named is HT29 colon.
In assay [3] the test system is SNB-75 CNS.
Assay [4] relates to SNB-19 CNS.
Assay [5] relates to U251 CNS.
Assay [6] deals with PC-3 prostate.
Assay [7] concerns SK-MEL-5 melanoma.
The subject of assay [8] is LOX IMVI melanoma.
The subject of assay [9] is SK-MEL-28 melanoma.

`COc1ccc2c(c1)c(-c1nc(-c3c[nH]c4ncccc34)cs1)cn2CCN`: the growth in [1] was 43.7%; in assay [2], 55.9%; in assay [3], 56.6%; in assay [4] it was 79.4%; in [5], 66.7%; in [6], 42.8%. Moreover, the growth in [7] was 72.9%; in [8], 66%; in assay [9] it was 100%.
In the case of `CCCCC[C@H]1C/C=C2/C(=O)C=C[C@@H]2C/C=C\CCCC(=O)O[C@@H](CCCCC)C/C=C2/C(=O)C=C[C@@H]2C/C=C\CCCC(=O)O1`, the growth is -54.5% (active) in assay [1]; -77.9% (active) in assay [2]; -80.8% (active) in assay [3]; -83.4% (active) in assay [4]; -94.3% (active) in assay [5]; -71% (active) in assay [6]. For the same compound, the growth is -97.4% (active) in assay [7], -87.1% (active) in [8] and -81.9% (active) in assay [9].
As to `COc1cc(-c2cc3ncccc3c3nc(OCCN(C)C)c4cccnc4c23)cc(OC)c1OC`, the growth was 23.1% in assay [1]; 9.99% (active) in [2]; -36.8% (active) in [3]; 15% in assay [4]; 11.8% in assay [5]; 16.2% in assay [6]. Also, the growth was -7.91% (active) in assay [7], -43.5% (active) in assay [8] and 31.6% in [9].
Take `NNC(=O)c1nc2ccccc2[nH]1`: the growth in assay [1] was 108%; in assay [2], 103%; in [3], 97.4%; in assay [4], 103%; in [5], 86.2%; in assay [6], 96.7%. For the same compound, the growth in [7] is 103%; in [8], 95.3%; in assay [9], 111%.
With `COC(c1ccccc1)(c1ccccc1)c1ccccc1`, the growth in assay [1] was 104%; in [2], 100%; in assay [3] it was 87.7%; in assay [4], 96%; in assay [5] it was 107%; in assay [6], 102%. Further, the growth is 103% in [7], 99.2% in [8] and 109% in [9].
As for `CC(Cc1ccco1)C(=O)NC(N)=O` (stereo not given), the growth in [1] is 99.3%; in [2] it was 102%; in assay [3] it was 91.8%; in [4], 105%; in assay [5], 108%; in assay [6], 98.4%. The growth in assay [7] was 98.6%; in [8], 97.4%; in [9], 105%.
For the compound `c1cnc2[nH]cc(-c3csc(-c4cn(CCCN5CCCCC5)c5ccccc45)n3)c2c1`, the growth in assay [1] was 4.45% (active); in assay [2], -55.8% (active); in [3], 60.2%; in assay [4] it was 39.2%; in assay [5], 10.4%; in [6] it was 34.9%. Besides, the growth is -80.1% (active) in assay [7], -67.6% (active) in assay [8] and -68.4% (active) in [9].
In the case of `CCCCC(=O)OC1CCCCC1C` (stereo not given), the growth in [1] was 108%; in assay [2], 88.2%; in [3], 87.6%; in assay [4], 100%; in assay [5] it was 85.6%; in [6] it was 68.1%. The values for the growth in assay [7], in [8] and in [9] were 91.2%, 97.9% and 98.4%, respectively.
Take `Cc1ccc(N(CC(=O)Nc2ccc(S(=O)(=O)NC3CCN(C)CC3)cc2)S(=O)(=O)c2ccc(Cl)cc2)cc1`: the growth is 90.6% in assay [1]; 10.2% in assay [2]; 58.7% in assay [3]; 88.3% in assay [4]; 19.5% in assay [5]; 84.1% in [6]. The growth in assay [7] is -9.84% (active); in [8], -58.1% (active); in [9], -68.3% (active).
Take `CN1CCN(c2ccc3nc(-c4[nH]ncc4Nc4ncnc5c4OCCCN5)[nH]c3c2)CC1`: the growth in [1] was -64.7% (active); in assay [2], -24.6% (active); in assay [3], -93.1% (active); in assay [4], -46% (active); in [5], -55.7% (active); in assay [6], -58.5% (active). In addition, the values for the growth in assay [7] and in [9] were -93.4% (active) and -73.1% (active), respectively.
`COc1ccc2[nH]c(-c3ccc(Cl)cc3)cc(=O)c2c1`: the growth was 96.4% in assay [1]; 96.3% in [2]; 93.4% in [3]; 96% in [4]; 96.7% in [5]; 88% in [6]. For the same compound, the growth is 95.6% in assay [7], 100% in assay [8] and 104% in assay [9].
Regarding `Cc1cc(N(CCCNc2ccnc3cc(Cl)ccc23)Cc2ccco2)nc(N2CCN(C)CC2)n1`, the growth is 16.9% in [1]; 12.4% in assay [2]; 68.7% in [3]; 58.2% in assay [4]; 28.6% in [5]; 51.5% in assay [6]. Also, the growth was -42.6% (active) in assay [7], 0.725% (active) in assay [8] and -75.2% (active) in assay [9].
With `COc1cc2ncnc(Nc3ccc(OCc4cccc(F)c4)c(Cl)c3)c2cc1NC(=O)C1CCCC1`, the growth in assay [1] is 80.2%; in [2], 82.3%; in [3], 69.2%; in assay [4] it was 83.3%; in assay [5] it was 91.8%; in assay [6], 63.3%. The growth in assay [7] is 95%; in assay [8], 87.5%; in assay [9], 90.1%.
Regarding `C/C(=N\Nc1ccc2ccccc2n1)c1ccccn1`, the growth in [1] was 22.6%; in [2], -2.94% (active); in assay [3] it was 35.3%; in assay [4], 23.8%; in assay [5] it was 4.2% (active); in assay [6], 4.97% (active). In addition, the growth is -57.5% (active) in assay [7], -19.8% (active) in assay [8] and 30.2% in [9].
For the compound `C[C@H]1OC(=O)/C=C/[C@@H](O)[C@@H](O)CCCCCCCC[C@@H]1O`, the growth in assay [1] is 101%; in [2], 87%; in assay [3] it was 90.5%; in assay [4], 100%; in assay [5] it was 90.2%; in assay [6], 85.2%. In addition, the growth in assay [7] is 98%; in [8], 102%; in assay [9], 108%.
With `OCC(CO)(CCl)CCl`, the growth in assay [1] was 109%; in assay [2], 96.6%; in assay [3] it was 96.8%; in assay [4], 98.7%; in assay [5], 84.8%; in assay [6] it was 80.2%. Also, the results for the growth in [7], in assay [8] and in assay [9] were 104%, 98.2% and 103%, respectively.
As for `Nc1nc(Br)nc2c1ncn2C1CC(O)C(CO)O1` (stereo not given), the growth was 59.1% in [1]; 66.3% in assay [2]; 77.4% in assay [3]; 48.6% in [4]; 68.7% in [5]; 70.1% in [6]. Moreover, the results for the growth in assay [7], in [8] and in assay [9] were 51.2%, 82.4% and 95.8%, respectively.
On to `C[Si](C)(C)Cc1ccccc1`, for which the growth is 110% in [1]; 114% in assay [2]; 87.8% in assay [3]; 116% in assay [4]; 114% in [5]; 105% in assay [6]. In addition, the growth in [7] was 108%; in [8], 102%; in [9], 128%.
As to `Cc1ccc(C)c2c1CCC2C(C)C` (stereo not given), the growth was 109% in assay [1]; 105% in assay [2]; 88.4% in assay [3]; 101% in assay [4]; 96.7% in assay [5]; 90.1% in [6]. In addition, the growth in assay [7] was 98.5%; in assay [8], 96%; in assay [9] it was 103%.
In the case of `O=C1c2ccccc2NC(c2cn(-c3ccccc3)nc2-c2cccnc2)N1Cc1ccccc1` (stereo not given), the growth was 84.7% in assay [1]; 84.5% in assay [2]; 92.9% in [3]; 109% in assay [4]; 93.6% in assay [5]; 76.5% in [6]. The growth in assay [7] is 94.2%; in assay [8], 80.2%; in [9], 108%.
`Cc1cc(N2CCCC2)nc(N(CCNc2ccnc3cc(Cl)ccc23)Cc2ccco2)n1`: the growth is 18.3% in [1]; 5.58% (active) in [2]; 68.8% in [3]; 29.4% in assay [4]; 46.5% in assay [5]; 0.723% (active) in assay [6]. Moreover, the growth is -93% (active) in [7], 4.43% (active) in assay [8] and 31% in [9].
Regarding `Clc1ccc2c(NCCNc3nc(-c4ccccc4)cc(-c4ccccc4)n3)ccnc2c1`, the growth in assay [1] is -74.2% (active); in [2], -54.3% (active); in assay [3] it was -72.2% (active); in assay [4], -51.7% (active); in assay [5], -90.6% (active); in assay [6], -88.5% (active). The growth is -93.4% (active) in assay [7], -76.7% (active) in [8] and -90.7% (active) in assay [9].
With `O=C(O[C@@H]1Cc2c(O)cc(O)cc2O[C@@H]1c1cc(O)c(O)c(O)c1)c1cc(O)c2c(c1)OCO2`, the growth is 104% in assay [1]; 95.3% in assay [2]; 93.8% in assay [3]; 104% in assay [4]; 83.4% in [5]; 83.6% in [6]. The values for the growth in assay [7], in [8] and in assay [9] were 98.5%, 95.6% and 101%, respectively.
In the case of `CC(C)(C)c1ccc(OP(=S)(N/N=C/c2ccccc2O)Oc2ccc(C(C)(C)C)cc2)cc1`, the growth in [1] is 69.9%; in [2] it was 69.2%; in [3], 66.1%; in assay [4], 81%; in [5], 50.4%; in assay [6] it was 30.1%. Besides, the growth is 73.5% in [7], 67.6% in assay [8] and 83.3% in assay [9].
As for `C=C1C(=O)O[C@H]2[C@H]1CC/C(COC(=O)NCc1cc3ccccc3[nH]1)=C\CC[C@@]1(C)O[C@@H]21`, the growth in assay [1] was -4.13% (active); in [2], -42.6% (active); in assay [3], 62%; in assay [4], 58.8%; in [5], 54.6%; in assay [6] it was 38%. The growth in assay [7] is 9.31% (active); in [8], -15.8% (active); in assay [9], -26.9% (active).
For `COc1ccc2c(c1)c(-c1nc(-c3c[nH]c4ncccc34)cs1)cn2CCNC(=O)OC(C)(C)C`, the growth was 54.6% in assay [1]; 71.3% in assay [2]; 68.2% in assay [3]; 93% in assay [4]; 69.1% in assay [5]; 31.8% in assay [6]. In addition, the growth in [7] is 54.2%; in assay [8] it was 71.9%; in assay [9], 88.1%.
For `COc1ccc(-c2nc(SCC(=O)Nc3ccc(C(C)=O)cc3)[nH]c(=O)c2C#N)cc1`, the growth in assay [1] was 103%; in [2] it was 101%; in [3] it was 88.3%; in assay [4], 96.5%; in assay [5] it was 89.4%; in assay [6] it was 88%. For the same compound, the growth in assay [7] was 100%; in assay [8], 96.2%; in [9], 101%.
Take `CC(C)(C)c1nc(-c2ccc(O)c(O)c2)cs1`: the growth in [1] is 36.3%; in assay [2] it was 92.6%; in assay [3], 73.1%; in assay [4], 72.1%; in [5], 46.9%; in assay [6], 54%. Besides, the growth is 54.4% in [7], 63.5% in [8] and 87.8% in assay [9].
Consider `O=C(NO)c1ccc(Cn2c(=O)n(CCc3ccc(O)cc3)c(=O)c3ccccc32)cc1`, for which the growth was 96.5% in assay [1]; 92.2% in [2]; 47.8% in assay [3]; 44.1% in assay [4]; 8.31% (active) in [5]; 38.7% in assay [6]. Moreover, the growth is 42.1% in assay [7], 22.4% in assay [8] and 17.5% in assay [9].
